# Reference: PubChem BioAssay AID1159580 (chemical genetic matrix, 2015)
# Hit rate of the full screen: of about 5,500 compounds, about 2,000 (36%) were called active. Roughly 18% stayed inconclusive and do not appear here. Some of the results follow. Values without a mark were called inactive. No stated cut-off is given here; in the data, active means normalized growth mostly below about 0.91 (no sharp cut-off); inconclusive means no clear call, values can overlap the other calls; inactive means mostly above about 0.92.
# Assay: chemical genetic growth profiling, strain panel (AID 1159580);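 further: tested at 20 µM; growth read once vehicle control cultures reached saturation at 30 °C; 1 = growth at the plate median or of vehicle wells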
# Conditions: growth OD
# [1] = S. cerevisiae deletion strains, locus YAL013W, strain DEP1, stronger effect = lower value
# [2] = S. cerevisiae deletion strains, locus YBR229C, strain ROT2, stronger effect = lower value
# [3] = S. cerevisiae deletion strains, locus YCL061C, strain MRC1, stronger effect = lower value
# [4] = S. cerevisiae deletion strains, locus YDL101C, strain DUN1, stronger effect = lower value
# [5] = S. cerevisiae deletion strains, locus YDR150W, strain NUM1, stronger effect = lower value
# [6] = S. cerevisiae deletion strains, locus YEL061C, strain CIN8, stronger effect = lower value
# [7] = S. cerevisiae deletion strains, locus YGR078C, strain PAC10, stronger effect = lower value
# [8] = S. cerevisiae deletion strains, locus YHR030C, strain SLT2, stronger effect = lower value
# [9] = S. cerevisiae deletion strains, locus YHR087W, strain rtc3, stronger effect = lower value
# [10] = S. cerevisiae deletion strains, locus YJR043C, strain POL32, stronger effect = lower value
# [11] = S. cerevisiae deletion strains, locus YJR075W, strain HOC1, stronger effect = lower value
# [12] = S. cerevisiae deletion strains, locus YKL190W, strain CNB1, stronger effect = lower value
# [13] = S. cerevisiae deletion strains, locus YLR039C, strain RIC1, stronger effect = lower value
# [14] = S. cerevisiae deletion strains, locus YLR058C, strain SHM2 (second series), stronger effect = lower value
# [15] = S. cerevisiae deletion strains, locus YLR085C, strain ARP6, stronger effect = lower value
# [16] = S. cerevisiae deletion strains, locus YLR262C, strain YPT6, stronger effect = lower value
# [17] = S. cerevisiae deletion strains, locus YML094W, strain GIM5, stronger effect = lower value
# [18] = S. cerevisiae deletion strains, locus YMR219W, strain ESC1, stronger effect = lower value
# [19] = S. cerevisiae deletion strains, locus YMR263W, strain SAP30, stronger effect = lower value
# [20] = S. cerevisiae deletion strains, locus YNL153C, strain GIM3, stronger effect = lower value
# [21] = S. cerevisiae deletion strains, locus YNL298W, strain CLA4 (second series), stronger effect = lower value
# [22] = S. cerevisiae deletion strains, locus YNL322C, strain KRE1, stronger effect = lower value
# [23] = S. cerevisiae deletion strains, locus YNR030W, strain Alg12, stronger effect = lower value
# [24] = S. cerevisiae deletion strains, locus YOL006C, strain TOP1, stronger effect = lower value
# [25] = S. cerevisiae deletion strains, locus YPL055C, strain LGE1, stronger effect = lower value
# [26] = S. cerevisiae deletion strains, locus YPL241C, strain CIN2, stronger effect = lower value
# [27] = S. cerevisiae deletion strains, locus YPR135W, strain CTF4, stronger effect = lower value
# [28] = S. cerevisiae strains, strain wild type, stronger effect = lower value
smiles,measurement,setting,value
CCOC(=O)C(=CNc1cccc(C#N)c1)C(=O)OCC,normalized growth,[1],1.01
same,normalized growth,[2],0.987
same,normalized growth,[3],1
same,normalized growth,[4],1
same,normalized growth,"S. cerevisiae deletion strains, locus YDL134C, strain PPH21, stronger effect = lower value",0.994
same,normalized growth,[5],0.992
same,normalized growth,[6],0.957
same,normalized growth,[7],1.01
same,normalized growth,[8],0.942
same,normalized growth,[9],0.973
same,normalized growth,[10],1.02
same,normalized growth,[11],0.981
same,normalized growth,[12],0.98
same,normalized growth,[13],0.988
same,normalized growth,[14],0.995
same,normalized growth,[15],0.977
same,normalized growth,[16],0.962
same,normalized growth,[17],0.963
same,normalized growth,[18],0.997
same,normalized growth,[19],1.01
same,normalized growth,"S. cerevisiae deletion strains, locus YNL128W, strain TEP1, stronger effect = lower value",1.01
same,normalized growth,[20],1.01
same,normalized growth,[21],0.999
same,normalized growth,[22],0.997
same,normalized growth,[23],1.03
same,normalized growth,[24],0.91
same,normalized growth,[25],0.934
same,normalized growth,[26],1.01
same,normalized growth,[27],1.03
same,normalized growth,[28],0.994
CCOC(=O)C(=CNc1ccccc1N1CCOCC1)C(=O)OCC,normalized growth,[1],0.96
same,normalized growth,[2],0.989
same,normalized growth,[3],0.978
same,normalized growth,[4],0.958
same,normalized growth,[5],0.939
same,normalized growth,[6],1
same,normalized growth,[7],0.963
same,normalized growth,"S. cerevisiae deletion strains, locus YGR229C, strain SMI1, stronger effect = lower value",0.978
same,normalized growth,[8],0.759
same,normalized growth,[9],0.999
same,normalized growth,"S. cerevisiae deletion strains, locus YJL187C, strain SWE1, stronger effect = lower value",0.979
same,normalized growth,[10],0.967
same,normalized growth,[11],0.991
same,normalized growth,[12],0.955
same,normalized growth,[13],0.9
same,normalized growth,[14],0.971
same,normalized growth,[15],0.722 (active)
same,normalized growth,[16],0.915
same,normalized growth,[17],0.958
same,normalized growth,[18],0.981
same,normalized growth,[19],0.968
same,normalized growth,[20],0.986
same,normalized growth,[21],0.916
same,normalized growth,[22],0.975
same,normalized growth,[23],0.937
same,normalized growth,[24],0.825
same,normalized growth,[25],0.987
same,normalized growth,[26],0.938
same,normalized growth,[27],0.52 (active)
CCOC(=O)C(=CNNC(=O)c1ccccc1-n1cccc1)C(=O)OCC,normalized growth,[1],0.993
same,normalized growth,[2],1.01
same,normalized growth,[3],1.01
same,normalized growth,[4],1.03
same,normalized growth,[5],1.01
same,normalized growth,[6],0.955
same,normalized growth,[7],1.01
same,normalized growth,[8],1.01
same,normalized growth,[9],0.974
same,normalized growth,[10],1.01
same,normalized growth,[11],1.01
same,normalized growth,[14],0.994
same,normalized growth,[15],0.996
same,normalized growth,[16],0.912
same,normalized growth,[17],0.997
same,normalized growth,[18],1.01
same,normalized growth,[19],1
same,normalized growth,[20],0.999
same,normalized growth,[21],1.01
same,normalized growth,[22],0.981
same,normalized growth,[23],1.02
same,normalized growth,[24],0.986
same,normalized growth,[25],0.975
same,normalized growth,[26],1.04
same,normalized growth,[27],1.04
same,normalized growth,[28],0.935
